# Calls of active or inactive are those of the source.
# What was measured:
# [1] = test system: PRMT1 (protein arginine N-methyltransferase 1); experiment: small molecules binding arginine methyltransferase PRMT1 – biochemical, small-molecule microarray, 635 nm fluorescence, primary screen (AID 1088); conditions: higher = more signal;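 note: binding of Prmt1 protein to compounds spotted on small-molecule microarray slides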
# [2] = growth effects on S. cerevisiae YJM789 – YJM789 clinical isolate, OD600, 24 h, basal, primary screen (AID 1089); conditions: higher = more signal, called active from +8 up or from −8 down;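 note: growth of clinical yeast isolate S. cerevisiae YJM 789 seeded 1000 cells per well; test concentration not given here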
# [3] = S. pombe growth modifiers, basal conditions – strain 972, OD600, 24 h, no modulator, primary screen (AID 1090);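 note: basal condition with compound alone and no growth modifier present; test concentration not given here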; conditions: S. pombe 972 growth, higher = more signal, called active from +8 up or from −8 down
# [4] = budding yeast growth modifiers under rapamycin – strain BY4716, OD600, 96 h, primary screen (AID 1091); note: test concentration not given here; conditions: S. cerevisiae BY4716 + rapamycin, higher = more signal, called active from +8 up or from −8 down
# [5] = biological target: Torsin-1A-interacting protein 2 (Homo sapiens) (UniProt Q8NFQ8); experiment: small molecules binding lysate-expressed LULL1 – cell lysate, human LULL1 lysate, 635/667 nm fluorescence, primary screen (AID 1092); conditions: small-molecule microarray, hLULL1 lysate binding, 635 nm fluorescence; higher = more signal;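 note: probe is lysate of COS7 cells overexpressing human LULL1; score merges per-feature 667 nm fluorescence with signal-to-noise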
# Chain of Torsin-1A-interacting protein 2 (Homo sapiens) (Q8NFQ8 whole entry, looked up): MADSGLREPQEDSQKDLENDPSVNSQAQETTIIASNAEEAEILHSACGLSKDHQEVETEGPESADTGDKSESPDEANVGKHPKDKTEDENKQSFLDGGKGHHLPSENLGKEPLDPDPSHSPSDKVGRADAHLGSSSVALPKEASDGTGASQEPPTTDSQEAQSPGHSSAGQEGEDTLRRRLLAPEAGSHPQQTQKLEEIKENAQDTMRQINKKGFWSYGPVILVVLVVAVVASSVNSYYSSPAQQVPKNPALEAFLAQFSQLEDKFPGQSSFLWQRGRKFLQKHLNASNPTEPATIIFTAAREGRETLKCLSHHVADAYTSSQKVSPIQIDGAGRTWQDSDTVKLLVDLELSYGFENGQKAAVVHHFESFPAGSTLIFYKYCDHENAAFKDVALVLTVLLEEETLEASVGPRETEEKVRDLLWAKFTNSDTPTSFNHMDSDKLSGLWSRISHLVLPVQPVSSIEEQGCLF
# [6] = optical density change of DRC41 E. coli – strain DRC41, OD650, 24 h, E. coli filamentation project, primary screen (AID 1093);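 note: MC1000 strain lacking acrAB efflux and sulA so SOS filamentation is blocked; test concentration not given here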; conditions: E. coli DRC41 growth, higher = more signal, called active from +8 up or from −8 down
# [7] = probe aLefty2 binding to arrayed compounds – biochemical, biotinylated probe, 635/667 nm fluorescence, primary screen (AID 1094); conditions: small-molecule microarray, higher = more signal;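 note: score merges spot fluorescence near 667 nm with spot signal-to-noise ratio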
# [8] = test system: Noggin (protein binding on small-molecule microarray); experiment: small molecules binding Noggin protein – biochemical, 635/667 nm fluorescence, primary screen (AID 1095); conditions: 635 nm fluorescence, higher = more signal;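 note: score merges 667 nm feature fluorescence with signal to noise over triplicate slides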
# [9] = biological target: Neurogenic locus notch homolog protein 3 (Homo sapiens) (UniProt Q9UM47); experiment: small molecules binding NOTCH3 protein – biochemical, 635/667 nm fluorescence, primary screen (AID 1096); conditions: small-molecule microarray, 635 nm fluorescence, higher = more signal
# Chain of Neurogenic locus notch homolog protein 3 (Homo sapiens) (Q9UM47 whole entry, looked up): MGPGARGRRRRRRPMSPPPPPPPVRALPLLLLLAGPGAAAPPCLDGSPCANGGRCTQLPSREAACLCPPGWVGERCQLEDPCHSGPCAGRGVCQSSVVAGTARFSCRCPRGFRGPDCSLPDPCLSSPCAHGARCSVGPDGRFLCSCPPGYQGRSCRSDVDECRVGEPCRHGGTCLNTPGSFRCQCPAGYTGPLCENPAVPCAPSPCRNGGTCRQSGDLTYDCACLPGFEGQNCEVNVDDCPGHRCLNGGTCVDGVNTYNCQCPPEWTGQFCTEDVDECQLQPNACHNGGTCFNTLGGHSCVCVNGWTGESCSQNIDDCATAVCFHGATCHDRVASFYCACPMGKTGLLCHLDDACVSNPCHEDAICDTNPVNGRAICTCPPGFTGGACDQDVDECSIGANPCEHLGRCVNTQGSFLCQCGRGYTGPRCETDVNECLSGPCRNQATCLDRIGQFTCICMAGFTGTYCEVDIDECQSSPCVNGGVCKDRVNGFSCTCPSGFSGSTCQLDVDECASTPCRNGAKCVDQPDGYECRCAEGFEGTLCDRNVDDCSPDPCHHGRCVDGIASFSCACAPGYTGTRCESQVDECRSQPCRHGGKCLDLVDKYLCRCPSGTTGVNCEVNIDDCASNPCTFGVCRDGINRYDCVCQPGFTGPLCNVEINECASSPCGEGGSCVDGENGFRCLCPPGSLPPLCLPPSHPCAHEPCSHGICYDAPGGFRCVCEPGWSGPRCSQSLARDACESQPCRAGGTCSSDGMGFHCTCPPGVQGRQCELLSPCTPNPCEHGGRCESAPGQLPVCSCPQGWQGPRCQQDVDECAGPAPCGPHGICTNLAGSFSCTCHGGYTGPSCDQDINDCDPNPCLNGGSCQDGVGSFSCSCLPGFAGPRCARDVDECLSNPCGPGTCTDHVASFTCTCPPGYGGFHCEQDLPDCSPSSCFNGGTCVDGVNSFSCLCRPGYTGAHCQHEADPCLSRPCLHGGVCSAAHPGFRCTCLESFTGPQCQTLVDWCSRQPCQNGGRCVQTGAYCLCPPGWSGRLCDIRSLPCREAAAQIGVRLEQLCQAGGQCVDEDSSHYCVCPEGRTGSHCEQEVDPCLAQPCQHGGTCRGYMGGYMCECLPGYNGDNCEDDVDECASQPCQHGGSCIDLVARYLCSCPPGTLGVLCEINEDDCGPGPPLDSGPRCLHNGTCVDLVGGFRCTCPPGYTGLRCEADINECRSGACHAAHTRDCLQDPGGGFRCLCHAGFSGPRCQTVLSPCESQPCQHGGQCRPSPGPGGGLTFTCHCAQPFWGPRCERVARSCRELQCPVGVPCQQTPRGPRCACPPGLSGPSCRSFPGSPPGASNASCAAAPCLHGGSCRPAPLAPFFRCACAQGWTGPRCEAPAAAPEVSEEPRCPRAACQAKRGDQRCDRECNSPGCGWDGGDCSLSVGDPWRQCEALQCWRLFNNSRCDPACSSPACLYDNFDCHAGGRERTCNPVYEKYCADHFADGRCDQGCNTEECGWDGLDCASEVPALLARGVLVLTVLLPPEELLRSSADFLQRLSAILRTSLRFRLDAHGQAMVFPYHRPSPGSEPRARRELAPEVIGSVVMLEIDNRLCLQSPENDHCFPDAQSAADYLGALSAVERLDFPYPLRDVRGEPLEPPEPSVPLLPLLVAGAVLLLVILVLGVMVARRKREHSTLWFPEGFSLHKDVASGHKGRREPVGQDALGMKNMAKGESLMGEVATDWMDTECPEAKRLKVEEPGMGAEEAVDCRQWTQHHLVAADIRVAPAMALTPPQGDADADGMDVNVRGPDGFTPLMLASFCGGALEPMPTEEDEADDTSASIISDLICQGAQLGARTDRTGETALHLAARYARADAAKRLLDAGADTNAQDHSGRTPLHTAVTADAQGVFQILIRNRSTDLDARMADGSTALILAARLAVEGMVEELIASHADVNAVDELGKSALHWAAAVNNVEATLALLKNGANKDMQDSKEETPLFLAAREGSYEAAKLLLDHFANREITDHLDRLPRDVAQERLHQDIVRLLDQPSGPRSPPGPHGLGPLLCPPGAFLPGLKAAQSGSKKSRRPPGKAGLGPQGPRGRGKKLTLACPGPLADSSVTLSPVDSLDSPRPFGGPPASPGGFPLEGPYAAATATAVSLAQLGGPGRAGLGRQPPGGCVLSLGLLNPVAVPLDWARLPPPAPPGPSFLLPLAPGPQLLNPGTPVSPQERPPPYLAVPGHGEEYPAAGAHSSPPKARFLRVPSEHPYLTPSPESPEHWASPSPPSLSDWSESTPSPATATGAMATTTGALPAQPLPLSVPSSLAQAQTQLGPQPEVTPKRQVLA
# [10] = probe aEGFR binding to arrayed compounds – biochemical, biotinylated probe, 635/667 nm fluorescence, primary screen (AID 1097); conditions: small-molecule microarray, higher = more signal;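 note: probe is a biotinylated anti-EGFR antibody binding compounds printed on slides; score combines fluorescence near 667 nm and signal to noise of each spot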
SMILES,composite z-score [1],z-score [2],z-score [3],z-score [4],composite z-score [5],z-score [6],composite z-score [7],composite z-score [8],composite z-score [9],composite z-score [10]
CC(=O)C[C@H](O)[C@@H](NC(=O)OC(C)(C)C)C(C)C,-0.402,-0.498 (inactive),-0.644 (inactive),0.0836 (inactive),-1.18,-0.972 (inactive),-0.214,-0.198,-0.0052,-0.171
CO[C@@H]1COC(=O)[C@H](C)NC(=O)[C@@H](C)COC(=O)CCC[C@H]1C,1.27,-0.11 (inactive),0.381 (inactive),-1.14 (inactive),2.11,-0.183 (inactive),-0.179,0.209,-0.0217,0.136
O=C(NN=C1C[C@@H](O)[C@@H](O)[C@@H]2[C@@H]3C(=O)N(c4cccc(Oc5ccccc5)c4)C(=O)[C@@H]3CC[C@@H]12)OCc1ccccc1,0.633,0.909 (inactive),0.588 (inactive),0.281 (inactive),1.46,0.108 (inactive),-0.0345,0.635,0.0096,-0.124
CC(=O)OC[C@H]1O[C@H](C#CCCCc2ccccc2)C=C[C@@H]1OC(C)=O,0.351,0.458 (inactive),-19.5 (active),-0.967 (inactive),1.01,0.0065 (inactive),-0.239,0.66,0.389,-0.0703
CO[C@@H]1COC(=O)CC=C[C@@H](C)[C@H](OC)COC(=O)[C@H](COCc2ccccc2)NC(=O)CC=C[C@H]1C,0.234,0.122 (inactive),-0.556 (inactive),-0.0857 (inactive),-1.32,0.024 (inactive),-0.185,0.846,-0.778,-0.231
O=C1C2C=CC(C(O)c3ccc([N+](=O)[O-])cc3)N(Nc3ccc([N+](=O)[O-])cc3)C2C(=O)N1c1ccccc1 (stereo not given),1.46,0.664 (inactive),1.53 (inactive),3.26 (inactive),3.28,-0.956 (inactive),0.198,-0.238,1.04,0.387
Cc1ccc(S[C@]2(C(=O)O)CC(=O)N(Cc3ccccc3)[C@@H]2c2ccc(CO)cc2I)cc1,0.135,-0.866 (inactive),-1.17 (inactive),1.29 (inactive),1.28,-0.104 (inactive),-0.103,-0.404,-0.683,-0.261
COC(=O)[C@H](C)NC(=O)CCC1CC(OC(=O)NCCc2ccc(F)cc2)CC2(CCCC(COC(=O)NCC(c3ccccc3)c3ccccc3)O2)O1 (stereo not given in full),0.915,0.304 (inactive),0.917 (inactive),1.56 (inactive),1.88,0.115 (inactive),-0.175,0.409,0.897,-0.094
COc1ccc(COC(=O)NN=C2C[C@@H](O)[C@@H](O)[C@@H]3[C@@H]4C(=O)N(c5ccc(F)cc5F)C(=O)[C@@H]4CC[C@@H]23)cc1,-1.42,0.935 (inactive),-0.423 (inactive),0.0088 (inactive),-0.524,0.488 (inactive),0.0215,-0.0901,0.14,-0.117
COCCOC(=O)N1C(=O)[C@@]2(c3cc(C#CC4(O)CCCCCC4)ccc31)[C@H](c1ccc(OCCO)cc1)N1[C@H](c3ccccc3)[C@H](c3ccccc3)OC(=O)[C@H]1[C@@H]2C(=O)NC[C@H](O)c1ccccc1,1.55,2.19 (inactive),0.874 (inactive),6.86 (inactive),2.87,1.6 (inactive),-0.0212,0.816,1.03,-0.0555
COc1ccc([Si](C)(C)[C@H]2[C@H](CCO)O[C@@]3(C(=O)N(Cc4cccc(NC(=O)[C@H](C)O)c4)c4ccccc43)[C@@H]2C)cc1,1.54,1.62 (inactive),0.562 (inactive),7.56 (inactive),2.47,1.24 (inactive),-0.0664,1.24,1.09,-0.013
CC1(C)OCC(C(O)C2=CCCCC2=O)CO1 (stereo not given),1.56,0.209 (inactive),-0.0255 (inactive),0.856 (inactive),0.231,-0.449 (inactive),-0.0478,0.986,1.06,0.0688
CCN1C(=O)[C@H]2[C@H]3[C@H](O)[C@H](O)CC(=NO[C@@H]4O[C@H](CO)[C@@H](O)[C@H](O)[C@H]4O)[C@@H]3CC[C@H]2C1=O,-0.685,-0.58 (inactive),-0.599 (inactive),-0.849 (inactive),-1.12,0.103 (inactive),-0.132,-0.103,-0.389,-0.19
CC(CCN1CCc2nc(-c3ccccc3)c(-c3ccccc3)cc2C1)=NO[C@H](C)c1cn([C@@H]2COC[C@H]2O)nn1,1.49,-0.0653 (inactive),-1.35 (inactive),-4.33 (inactive),2.03,0.364 (inactive),0.0218,0.224,0.299,-0.137
O=C1[C@H]2[C@H]3[C@H](O)[C@H](O)CC(=NOCc4ccccc4)[C@@H]3CC[C@H]2C(=O)N1C1CCCCC1,1.1,0.704 (inactive),-3.36 (inactive),0.485 (inactive),1.32,0.0212 (inactive),-0.166,-0.129,0.287,-0.13
CC(CCN1CCc2nc(-c3ccccc3)c(-c3ccccc3)cc2C1)=NO[C@@H](C)c1cn([C@H](CO)Cc2ccccc2)nn1,0.747,-2.46 (inactive),-2.24 (inactive),-4.45 (inactive),0.272,-0.966 (inactive),-0.037,0.549,-0.474,-0.0172
[N-]=[N+]=NCc1ccccc1[C@@H]1OC(c2ccc(OCCCO)cc2)=N[C@]1(Cc1ccccc1)C(=O)N1CCOCC1,1.53,-0.655 (inactive),-0.42 (inactive),0.303 (inactive),3.52,0.986 (inactive),0.422,0.671,1.11,0.256
CS(=O)(=O)CCOC(=O)C1=CC(CCCO)=CC(c2cccs2)N(Cc2cccc(OC(F)(F)F)c2)C=C1C(=O)OCCS(C)(=O)=O (stereo not given),1.57,-0.522 (inactive),-2.82 (inactive),-1.34 (inactive),2.17,-0.0221 (inactive),0.0651,0.025,0.993,0.0269
Cn1c(=O)n2n(c1=O)[C@H]1[C@H](O)[C@@H]3O[C@@H]3C(=NOC[C@@H](O)COCc3ccco3)[C@H]1CC2,0.188,0.0859 (inactive),0.171 (inactive),-0.36 (inactive),0.14,-0.0342 (inactive),-0.171,0.426,0.775,0.0574
C[C@@H](c1ccccc1)N1C(=O)[C@H]2[C@H]3[C@H](O)[C@H](O)CC(=NOC[C@@H](O)COCc4ccco4)[C@@H]3CC[C@H]2C1=O,-0.291,0.539 (inactive),0.37 (inactive),1.3 (inactive),0.304,0.181 (inactive),-0.217,-1.01,-1.1,-0.221
O=C1[C@H]2[C@H]3[C@H](O)[C@H](O)CC(=NOCc4ccccc4)[C@H]3CC[C@H]2C(=O)N1c1ccc(F)cc1F,-0.129,-1.3 (inactive),-0.128 (inactive),-0.982 (inactive),-0.089,0.358 (inactive),-0.373,-0.153,-0.367,-0.0936
CCCNC(=O)OC[C@H]1O[C@H](CCON=CC[C@@H]2C=C[C@H](OC(C)=O)[C@@H](COC(C)=O)O2)C=C[C@@H]1Oc1ccc(OC)cc1,1.18,-0.704 (inactive),0.115 (inactive),0.023 (inactive),0.667,0.457 (inactive),-0.0159,0.643,0.249,0.0486
CCCC[C@H]1OB(O)C[C@H]2C1=C(C)C[C@H]1C(=O)N(C)C(=O)[C@H]12,0.95,-0.334 (inactive),-0.698 (inactive),-0.762 (inactive),1.2,-0.889 (inactive),-0.166,0.622,0.959,-0.12
COC(=O)[C@]1(CO)N=C(c2ccc(OCCCO)cc2)O[C@@H]1c1ccccc1N=[N+]=[N-],1.53,-0.726 (inactive),-0.683 (inactive),-1.12 (inactive),3.19,0.269 (inactive),-0.0639,1.82,0.298,-0.162
C/C=C\[C@@H](NCc1ccccc1Br)[C@@H](O)Cc1ccccc1,-0.0523,-1.81 (inactive),-13.8 (active),-1.64 (inactive),-0.0942,-0.734 (inactive),0.149,-1.52,-0.735,-0.455
O=C1C[C@@H](O)[C@@H](O)[C@@H]2[C@@H]3C(=O)N(c4ccc(F)cc4F)C(=O)[C@@H]3CC[C@@H]12,0.306,-0.168 (inactive),-0.413 (inactive),-0.0694 (inactive),0.662,0.315 (inactive),0.0424,0.438,0.65,-0.109
O=C1[C@H]2[C@H]3[C@H](O)[C@H](O)CC(=NOCc4ccccc4)[C@@H]3CC[C@H]2C(=O)N1Cc1ccccc1,0.0044,-0.132 (inactive),-0.176 (inactive),-1.41 (inactive),0.577,0.263 (inactive),-0.21,0.656,0.797,-0.0828
CN1C(=O)C2C=CC(C(O)C(c3ccccc3)c3ccccc3)N(NC(=O)OC(C)(C)C)C2C1=O (stereo not given),1.42,-1.79 (inactive),-4.38 (inactive),-0.512 (inactive),3.35,-0.805 (inactive),0.59,-0.168,1.09,0.311
CCOC(=O)C1=CC[C@H]2C(=O)N(CC)C(=O)[C@@H]12,0.863,-0.348 (inactive),1.77 (inactive),0.816 (inactive),1.08,-0.233 (inactive),-0.181,0.344,1,0.125

# — PubChem BioAssay
